# Experimental data from the supplement of paper PMC8371130.
# Counter-ions that a name gives are not always drawn.
# Test system: HL-1
# Assay: relative cell viability (CellTiter-Glo) vs DMSO control (% of DMSO control); higher = more viable cells
# Settings: oxygen condition: normoxia 72 h; 1000 nM
# Summary of the method: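 Viability of HL-1 mouse atrial cardiomyocytes was assessed by CellTiter-Glo luminescence and normalised to vehicle-treated control cells. Cells were plated in 384-well plates at 1000 cells per well with compounds at 40, 200, 1000 or 5000 nM in 0.01% DMSO, and one day later were placed at 1% O2 for 48 h, then reoxygenated for 24 h, or kept in normoxia for the same duration.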
row,SMILES,relative cell viability
1,NC(=O)NO [Hydroxyurea],109
2,Cc1onc(-c2ccccc2)c1C(=O)N[C@@H]1C(=O)N2[C@@H]1SC(C)(C)[C@@H]2C(=O)O [Oxacillin sodium monohydrate],110
3,CC(C)(C(=O)O)c1ccc(C(O)CCCN2CCC(C(O)(c3ccccc3)c3ccccc3)CC2)cc1 (stereo not drawn) [Fexofenadine HCl],104
4,CN(C)CCCN1c2ccccc2CCc2ccccc21 [Imipramine HCl],101
5,CCC[C@H](N[C@@H](C)C(=O)N1[C@H](C(=O)O)C[C@@H]2CCCC[C@@H]21)C(=O)OCC [Perindopril Erbumine],111
6,COc1ccccc1OCCNCC(O)COc1cccc2[nH]c3ccccc3c12 (stereo not drawn) [Carvedilol],107
7,NCC(=O)CCC(=O)O [5-Aminolevulinic acid hydrochloride],100
8,CCNC(=O)CCC/C=C\C[C@@H]1[C@@H](/C=C/[C@@H](O)CCc2ccccc2)[C@H](O)C[C@@H]1O [Bimatoprost],105
9,Nc1nnc(-c2cccc(Cl)c2Cl)c(N)n1 [Lamotrigine],115
10,CNCC[C@@H](Oc1ccccc1C)c1ccccc1 [Atomoxetine HCl],103
11,Clc1ccc2nsnc2c1NC1=NCCN1 [Tizanidine HCl],98.5
12,CC(C)c1c(C(=O)Nc2ccccc2)c(-c2ccccc2)c(-c2ccc(F)cc2)n1CC[C@@H](O)C[C@@H](O)CC(=O)O [Atorvastatin calcium],81.6
13,C[C@@H]1CCN(C(=O)CC#N)C[C@@H]1N(C)c1ncnc2[nH]ccc12 [Tofacitinib citrate],98.7
14,CCN(Cc1ccncc1)C(=O)C(CO)c1ccccc1 (stereo not drawn) [Tropicamide],101
15,N=C(N)NC(=O)c1nc(Cl)c(N)nc1N [Amiloride hydrochloride],96.6
16,NCCCC(O)(P(=O)(O)O)P(=O)(O)O [Alendronate],107
17,CC(=O)Oc1ccccc1C(=O)O [Aspirin],93.6
18,NC(=O)N1c2ccccc2CC(=O)c2ccccc21 [Oxcarbazepine],116
19,CC(=O)OCC(=O)[C@@]12OC(C)(C)O[C@@H]1C[C@H]1[C@@H]3C[C@H](F)C4=CC(=O)C=C[C@]4(C)[C@@]3(F)[C@@H](O)C[C@@]12C [Fluocinonide],89.5

row,SMILES,relative cell viability
1,CC(=O)[C@H]1CC[C@H]2[C@@H]3CC=C4C[C@@H](O)CC[C@]4(C)[C@H]3CC[C@]12C [Pregnenolone],105
2,CCCOc1ccc(C(=O)OCCN(CC)CC)cc1N [Proparacaine HCl],78.4
3,C=CC[C@@H]1/C=C(\C)C[C@H](C)C[C@H](OC)[C@H]2O[C@@](O)(C(=O)C(=O)N3CCCC[C@H]3C(=O)O[C@H](/C(C)=C/[C@@H]3CC[C@@H](O)[C@H](OC)C3)[C@H](C)[C@@H](O)CC1=O)[C@H](C)C[C@@H]2OC,106
4,O=C(Nc1ccc([N+](=O)[O-])cc1Cl)c1cc(Cl)ccc1O [Niclosamide],56.2
5,CCCCCCCCOc1ccccc1C(=O)Nc1ccc(C(=O)OCC[N+](C)(CC)CC)cc1 [Otilonium Bromide],110
6,C#C[C@]1(OC(C)=O)CC[C@H]2[C@@H]3CCC4=C[C@@H](OC(C)=O)CC[C@@H]4[C@H]3CC[C@@]21C [Ethynodiol diacetate],104
7,N[C@@H]1CN(c2c(F)cc3c(=O)c(C(=O)O)cn([C@@H]4C[C@@H]4F)c3c2Cl)CC12CC2 [Sitafloxacin hydrate],99
8,CCCCCCNC(=O)n1cc(F)c(=O)[nH]c1=O [Carmofur],44.3
9,CCCC(CCC)C(=O)O [Divalproex sodium],106
10,c1ccc2c(CC3=NCCN3)cccc2c1 [Naphazoline hydrochloride],106
11,C[C@]12CC[C@@H]3c4ccc(O)cc4C[C@@H](CCCCCCCCC[S+]([O-])CCCC(F)(F)C(F)(F)F)[C@H]3[C@@H]1CC[C@@H]2O (stereo partly drawn) [Fulvestrant],122
12,N=C(N)Nc1ccc(C(=O)Oc2ccc3cc(C(=N)N)ccc3c2)cc1 [Nafamostat mesylate],111
13,Cc1cn([C@H]2C[C@H](N=[N+]=[N-])[C@@H](CO)O2)c(=O)[nH]c1=O [Zidovudine],112
14,O=C(O)Cc1cc(I)c(Oc2ccc(O)c(I)c2)c(I)c1 [Tiratricol],101
15,C[C@@H](Oc1cc(-c2cnn(C3CCNCC3)c2)cnc1N)c1c(Cl)ccc(F)c1Cl [Crizotinib],87.4
16,CC[C@H]1OC(=O)[C@H](C)[C@@H](O[C@H]2C[C@@](C)(OC)[C@@H](O)[C@H](C)O2)[C@H](C)[C@@H](O[C@@H]2O[C@H](C)C[C@H](N(C)C)[C@H]2O)[C@](C)(OC)C[C@@H](C)C(=O)[C@H](C)[C@@H](O)[C@]1(C)O [Clarithromycin],107
17,S=c1[nH]cnc2nc[nH]c12 [Mercaptopurine],108
18,CCOc1nc2cccc(C(=O)OC(C)OC(=O)OC3CCCCC3)c2n1Cc1ccc(-c2ccccc2-c2nn[nH]n2)cc1 (stereo not drawn) [Candesartan cilexetil],101
19,NC12CC3CC(CC(C3)C1)C2 [Amantadine hydrochloride],101
